Values joined by “and” are separate entries in the source; they are usually repeats but may differ in a detail not shown here. Equal values may be shown once. Inconclusive results are not listed. Active and inactive are the calls of the source. Calls come from the whole dose curve; as a rule, active = well fitted inhibition curve with a large enough effect; inconclusive = small, poorly fitted or top-dose-only effect; inactive = flat fitted curve, though single readings scatter.
How the values were obtained:
NIH3T3 [1] = test: Cytotoxic Profiling of Annotated Libraries Using Quantitative High-Throughput Screening (AID 1296008); settings: Five cell lines viability, CellTiter-Glo ATP luminescence, 48-72 h; max response: stronger effect = lower value
How it was run: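 Cytotoxicity was measured as CellTiter-Glo ATP luminescence, read after 10 min at room temperature. Compound treatment of the cells lasted 48 or 72 hr at 37 degrees Celsius in a qHTS format.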

CRL-7250 = normal cell line; test: qHTS assay to identify novel small-molecules to repurpose for Merkel cell carcinoma treatment (AID 1296009); settings: MCC and control cell lines, CellTiter-Glo viability, 72 h; at 44.8 µM (top of the series) unless noted
How it was run: (§1)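 72 hr, 37 degree celsius; NPC 8-pt / MIPE 11-pt dose response; compound pinned in DMSO; CellTiter-Glo, 10 min RT, luminescence; normalized to no-cell and DMSO controls.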

MCC-13 = test: as above; settings: MCC and control cell lines, CellTiter-Glo viability, 72 h; series mostly up to 46 µM
How it was run: as §1

MCC-26 = test: as above; settings: MCC and control cell lines, CellTiter-Glo viability, 72 h; series mostly up to 46 µM
How it was run: as §1

MKL-1 = test: as above; settings: MCC and control cell lines, CellTiter-Glo viability, 72 h; series mostly up to 46 µM
How it was run: as §1

MKL-2 = test: as above; settings: MCC and control cell lines, CellTiter-Glo viability, 72 h; series mostly up to 46 µM
How it was run: as §1

NIH3T3 [2] = test: as above; settings: MCC and control cell lines, CellTiter-Glo viability, 72 h; at 44.8 µM (top of the series) unless noted
How it was run: as §1

UISO = test: as above; settings: MCC and control cell lines, CellTiter-Glo viability, 72 h; series mostly up to 46 µM
How it was run: as §1

HACAT = test: as above; settings: MCC and control cell lines, CellTiter-Glo viability, 72 h; at 44.8 µM (top of the series) unless noted
How it was run: as §1

HEK293T = test: as above; settings: MCC and control cell lines, CellTiter-Glo viability, 72 h; at 44.8 µM (top of the series) unless noted
How it was run: as §1
% is set by controls: 0 for no effect and ±100 for the full control effect.
Note: nearly all actives have a fitted effect of over 60% in size.

Cc1cc(O)ccc1Cl
inactive: outcome (NIH3T3 [1]) | outcome (CRL-7250) | Potency (MCC-13) | Potency (MCC-26) | Potency (MKL-1) | Potency (MKL-2) | outcome (NIH3T3 [2]) | Potency (UISO)

O=C(O)C(Cl)Cl
inactive: max response (NIH3T3 [1]) -3.68% | outcome (CRL-7250) | outcome (HACAT) | outcome (HEK293T) | Potency (MCC-13) | Potency (MCC-26) | Potency (MKL-1) | Potency (MKL-2) | Potency (UISO)

COc1cccc2c1[C@]13CCN(CC4CC4)[C@H](C2)[C@]1(OC)CCC(=O)C3
inactive: max response (NIH3T3 [1]) 3.8% | outcome (CRL-7250) | outcome (HACAT) | outcome (HEK293T) | Potency (MCC-13) | Potency (MCC-26) | Potency (MKL-1) | Potency (MKL-2) | Potency (UISO)

O=C(Oc1ccc([N+](=O)[O-])cc1)N1CCN(Cc2cccc(Oc3ccccc3)c2)CC1
inactive: max response (NIH3T3 [1]) 0.403% | outcome (NIH3T3 [1]) | Potency (MCC-13) | Potency (MCC-26) | Potency (MKL-1) | Potency (MKL-2) | outcome (NIH3T3 [2]) | Potency (UISO)

O=S(=O)(F)Cc1ccccc1
inactive: max response (NIH3T3 [1]) 3.32% | outcome (CRL-7250) | outcome (HEK293T) | Potency (MCC-13) | Potency (MCC-26) | Potency (MKL-1) | Potency (MKL-2) | Potency (UISO)

CC(O)CN1CCN(CC(=O)[O-])CCN(CC(=O)[O-])CCN(CC(=O)[O-])CC1.[Gd+3] (stereo unspecified)
inactive: max response (NIH3T3 [1]) -1.05% | outcome (CRL-7250) | Potency (MCC-13) | Potency (MCC-26) | Potency (MKL-1) | Potency (MKL-2) | Potency (UISO)

CCc1c(C(=O)C(N)=O)c2c(OCC(=O)O)cccc2n1Cc1ccccc1
inactive: max response (NIH3T3 [1]) -3.2% | outcome (NIH3T3 [1]) | Potency (MCC-13) | Potency (MCC-26) | Potency (MKL-1) | Potency (MKL-2) | outcome (NIH3T3 [2]) | Potency (UISO)

CCN(CC)C(=O)c1ccc(C2=CC3(CCNCC3)Oc3cccc(O)c32)cc1
inactive: max response (NIH3T3 [1]) 0.128% | outcome (NIH3T3 [1]) | outcome (HACAT) | Potency (MCC-13) | Potency (MCC-26) | Potency (MKL-1) | Potency (MKL-2) | outcome (NIH3T3 [2]) | Potency (UISO)

COc1ccc2c(c1)CN(C)CC2c1ccc(Cl)c(Cl)c1 (stereo unspecified)
inactive: max response (NIH3T3 [1]) -1.98% | outcome (CRL-7250) | outcome (HACAT) | Potency (MCC-13) | Potency (MCC-26) | Potency (MKL-1) | Potency (UISO)

CC(=O)N(C)c1cccc(-c2ccnc3c(C(=O)c4cccs4)cnn23)c1
inactive: max response (NIH3T3 [1]) -0.872% and 2.98% | outcome (CRL-7250) | outcome (HACAT) | Potency (MCC-13) | Potency (MCC-26) | Potency (MKL-1) | Potency (MKL-2) | Potency (UISO)

Clc1ccccc1C(c1ccccc1)(c1ccccc1)n1cccn1
inactive: outcome (NIH3T3 [1]) | outcome (CRL-7250) | Potency (MCC-13) | Potency (MCC-26) | Potency (MKL-1) | Potency (MKL-2) | outcome (NIH3T3 [2]) | Potency (UISO)

O=C1C(I)=CC(=C(c2cc(I)c(O)c(I)c2)c2ccccc2C(=O)O)C=C1I
inactive: outcome (NIH3T3 [1]) | outcome (CRL-7250) | outcome (HACAT) | Potency (MCC-26) | Potency (MKL-1) | Potency (MKL-2) | outcome (NIH3T3 [2]) | Potency (UISO)

COc1ccc(CC2NCCc3cc(OC)c(OC)cc32)cc1OC (stereo unspecified)
inactive: max response (NIH3T3 [1]) -2.7% | outcome (HACAT) | Potency (MCC-13) | Potency (MCC-26) | Potency (MKL-1) | Potency (MKL-2) | Potency (UISO)

COc1ccc2c(c1)[C@]13CCCCC1C(C2)N(C)CC3 (stereo partly specified)
inactive: outcome (NIH3T3 [1]) | outcome (HEK293T) | Potency (MCC-13) | Potency (MCC-26) | Potency (MKL-1) | Potency (MKL-2) | outcome (NIH3T3 [2]) | Potency (UISO)

O=C1C=CC[C@@H]2[C@H]3CCCN4CCC[C@@H](CN12)[C@@H]34
inactive: outcome (NIH3T3 [1]) | outcome (HEK293T) | Potency (MCC-13) | Potency (MCC-26) | Potency (MKL-1) | Potency (MKL-2) | outcome (NIH3T3 [2]) | Potency (UISO)

Cc1nc(-c2ccc(-c3ccc(C(=O)N4CCc5cc6c(cc54)C4(CCN(C)CC4)CO6)cc3)c(C)c2)no1
inactive: max response (NIH3T3 [1]) 1.47% | outcome (HACAT) | Potency (MCC-13) | Potency (MKL-1) | Potency (MKL-2) | Potency (UISO)

O=C(Oc1ccc([N+](=O)[O-])cc1)N1CCC(C(O)(c2ccc3c(c2)OCO3)c2ccc3c(c2)OCO3)CC1
inactive: outcome (NIH3T3 [1]) | outcome (HACAT) | Potency (MCC-13) | Potency (MCC-26) | Potency (MKL-1) | Potency (MKL-2) | outcome (NIH3T3 [2]) | Potency (UISO)

C1=C2CCCN[C@H]2[C@@H]2C[C@H]1[C@@H]1CCCCN1C2
inactive: outcome (NIH3T3 [1]) | outcome (HACAT) | Potency (MCC-13) | Potency (MCC-26) | Potency (MKL-1) | Potency (MKL-2) | outcome (NIH3T3 [2]) | Potency (UISO)

O=C(O)CNC(=O)c1c(O)c2ccccc2n(Cc2ccccc2)c1=O
inactive: max response (NIH3T3 [1]) -11% and 0.668% | outcome (HACAT) | outcome (HEK293T) | Potency (MCC-13) | Potency (MCC-26) | Potency (MKL-1) | Potency (MKL-2) | Potency (UISO)

O=[N+]([O-])c1cc([N+](=O)[O-])c2ccccc2c1
inactive: max response (NIH3T3 [1]) 4.23% | outcome (HACAT) inactive [at 92 µM] | Potency (MCC-13) | Potency (MCC-26) | Potency (MKL-1) | Potency (MKL-2)

CCCCC(CC)COC(=O)c1ccccc1C(=O)OCC(CC)CCCC (stereo unspecified)
inactive: max response (NIH3T3 [1]) -8.2% | outcome (HACAT) inactive [at 92 µM] | outcome (HEK293T) inactive [at 92 µM] | Potency (MCC-13) | Potency (MCC-26) | Potency (MKL-1) | Potency (MKL-2) | Potency (UISO)

C[C@]12Cc3cn[nH]c3C[C@@H]1CC[C@@H]1[C@H]2CC[C@@]2(C)[C@H]1CC[C@]2(C)O
inactive: max response (NIH3T3 [1]) -12.4% | outcome (HACAT) | Potency (MCC-13) | Potency (MCC-26) | Potency (MKL-1) | Potency (MKL-2) | Potency (UISO)

— PubChem BioAssay (NCATS)
